High-throughput results: PubChem, National Center for Advancing Translational Sciences (NCATS)
Giardia killer: Giardia lamblia killing. activity change, % at 7.66 µM, hits read low. actives 0.15% (n = 340,000). AID 540267. Giardia lamblia trophozoite viability; in the data active = activity change below about -80%; inconclusive = between about -30% and that limit;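 note: parasites exposed to compound for two days anaerobically before the ATP read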
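Trophozoite viability was measured as ATP-dependent luminescence, read 15-30 min after reagent addition. Before that, parasites at 100 cells/well were exposed to compounds for 48 h, anaerobically, at 37 deg C.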
ELG1 repair inh: inhibitors of ELG1-dependent DNA repair in HEK293T cells; HEK293T ELG1-luciferase reporter, luminescence, 16 h; DNA damage induced by 5-fluorouridine; Potency, µM (series often up to 46.1 µM), hits mostly inhibitors; actives 2.3% (n = 330,000); AID 504467; note: nearly all actives have a fitted effect of over 55% in size
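Overnight (16 hr) co-exposure of 2,000 cells/well to 5-fluorouridine and compound at 37 °C preceded detection. Luciferase was quantified via ONE-Glo luminescence; loss of signal denotes inhibition.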
FBPA coupling cs: coupling enzyme interference in Giardia aldolase counter-screen. AID 2472. activity change, negative = inhibition, % at 58.2 µM, hits read low. actives 0.67% (n = 290,000). coupling enzyme system counterscreen, AmpLite Red fluorescence; in the data active = activity change below about -30%
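First, compound is pin-transferred into glyceraldehyde-3-phosphate coupling-enzyme reagent at 57.5 uM final and held 10 min at RT. Next, substrate, coupling system and AmpLite Red are added. After 20 min RT, fluorescence (525/598 nm) is read.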
Sfp PPTase inh: Sfp phosphopantetheinyl transferase inhibition. Q9F4F7. Biochemical Sfp PPTase activity, qHTS. Potency, µM, usual class: inhibitors. actives 3.5% (n = 310,000);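 note: the enzyme is Sfp with the accession as filed and its product quenches rhodamine fluorescence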
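Fluorescence-quenching assay: 15 nM Sfp-PPTase preincubated 15 min at room temperature with compound, then 5 uM rhodamine-CoA and 12.5 uM BHQ-2-labelled YbbR peptide added. Fluorescence (ex 525/em 598 nm) read at start and after 30 min; difference gives rate.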
Each line names hits and unclear results; the compound was inactive in the other large screens. Compounds with a hit are over-represented: about 5.5% of the library has one in this group of screens. Unless noted, calls come from the whole dose curve; as a rule, active = well fitted curve in the direction sought with a large enough effect; inconclusive = small, poorly fitted or top-dose-only effect, or another doubt; inactive = no such curve, though single readings can be large; an effect the other way counts as inactive or inconclusive.

CC(C)c1ccc(/C=C(\NC(=O)c2ccccc2)C(=O)NCCN2CCOCC2)cc1	none (no result: Giardia killer, FBPA coupling cs)
CC[C@@]1(C(=O)OC)N[C@H](CN(C)C(=O)COc2ccccc2)[C@@H]2C(=O)N(C)C(=O)[C@@H]21	none (no result: FBPA coupling cs, Sfp PPTase inh)
Cc1c(NC2=C(Cl)C(=O)N(c3ccccc3)C2=O)c(=O)n(-c2ccccc2)n1C	Sfp PPTase inh inconclusive
Cn1c(=O)c(-c2cccs2)nc2cnc(N3CCOCC3)nc21	none (no result: Giardia killer, ELG1 repair inh)
CN1CCN(c2nc(-c3cc4ccccc4o3)cs2)CC1	ELG1 repair inh inconclusive
Cc1ccc(-n2ncc3c(=O)n(CC(=O)N4CCCc5ccccc54)cnc32)cc1C	ELG1 repair inh 23µM
COCCCNC(=O)c1c[nH]c2ccc(S(=O)(=O)N3CCc4ccccc43)cc2c1=O	ELG1 repair inh 7.3µM
CC(NC(=O)C1CCN(C(=O)c2cccs2)CC1)c1ccc(S(N)(=O)=O)cc1 (configuration not stated)	none (no result: FBPA coupling cs, Sfp PPTase inh)
NNc1nc2cc3c(cc2s1)OCCO3	ELG1 repair inh inconclusive, Sfp PPTase inh 40µM
Cc1noc(C)c1C(=O)N1CCC2(CCCN(C(=O)NC(C)C)C2)CC1	none (no result: Giardia killer, ELG1 repair inh)
Cn1c(SCC(=O)Nc2ccc(Cl)cn2)nnc1C1CC1	none (no result: FBPA coupling cs)
CC(C)(C)NC(=O)NC(=O)CSc1ncn[nH]1	none
O=C(CSc1nnc(NC(=O)C2CC(=O)N(c3ccc(F)cc3)C2)s1)NCc1ccco1 (configuration not stated)	none
CCN1CCN(c2nc3c(c(=O)[nH]c(=O)n3C)n2Cc2ccccc2)CC1	none
Cc1cc(C)n(-c2nc3sc4c(c3c(=O)[nH]2)CCCC4)n1	none (no result: Giardia killer)
CC(=O)Nc1ccc(NC2=CC(=O)c3ccccc3C2=O)cc1	ELG1 repair inh inconclusive, Sfp PPTase inh 56µM
COc1cc2c(cc1OC)CN(C(=O)/C=C/c1cccc([N+](=O)[O-])c1)CC2	none
N#CCSc1nnc(COc2cccc3ccccc23)n1-c1ccccc1	ELG1 repair inh 21µM
CCOC(=O)Nc1ccc2c(c1)OCO2	ELG1 repair inh inconclusive
COc1ccc(N2C(S)=C(C#N)C(=O)NC23CCCCC3)cc1	Sfp PPTase inh 17.8µM
COc1ccc(NC(=S)c2ccc3ccccc3n2)cc1	ELG1 repair inh inconclusive, Sfp PPTase inh 22µM
COc1cc2c(=O)n(Cc3ccco3)c(=O)n(CC(=O)c3cccc(Br)c3)c2cc1OC	ELG1 repair inh inconclusive, Sfp PPTase inh 79µM
CN1CCc2c(sc3c2C(=O)NC(c2ccc(-c4cccc(Cl)c4)o2)N3)C1 (configuration not stated)	Sfp PPTase inh 50µM
Nc1ccc(-c2nc3ccc(C(=O)O)cc3s2)cc1	Giardia killer inconclusive, ELG1 repair inh inconclusive, Sfp PPTase inh 56.2µM
O=C(Nc1cccc(S(=O)(=O)NC2=NCCCCC2)c1)c1cc(-c2ccccc2Cl)nc2ccccc12	ELG1 repair inh 23µM
COc1cc(OC)c(NC2=CC(=O)C(=O)c3ccccc32)cc1Cl	ELG1 repair inh inconclusive, FBPA coupling cs -50
O=C(O)c1cccc(N2C(=O)c3cc([N+](=O)[O-])cc4cc([N+](=O)[O-])cc(c34)C2=O)c1	ELG1 repair inh inconclusive
O=C(CC1SC(=O)N(c2ccccc2)C1=O)Nc1cccc2ccccc12 (configuration not stated)	Sfp PPTase inh 20µM
CC(=O)OCCNc1cc(SCc2ccco2)c2nonc2c1[N+](=O)[O-]	Sfp PPTase inh 44.7µM
Cc1cccc(N2CCN(C(=O)COc3ccc4c(C)cc(=O)oc4c3C)CC2)c1C	ELG1 repair inh 26µM (no result: FBPA coupling cs)
Nc1cc(C(=O)O)ccc1Sc1ccccc1C(=O)O	Sfp PPTase inh 16µM
NC(=O)c1ccc(NC(=O)CCCN2C(=O)NC3(CCCC3)C2=O)cc1	none (no result: FBPA coupling cs, Sfp PPTase inh)
O=C1CSc2ccc(C(=O)NCCc3ccc(Cl)cc3Cl)cc2N1	ELG1 repair inh 26µM (no result: FBPA coupling cs, Sfp PPTase inh)
Cc1cccc(NC(=O)c2nc[nH]c2C(=O)NCCCNC(=O)c2[nH]cnc2C(=O)Nc2cccc(C)c2)c1	ELG1 repair inh 9.2µM (no result: FBPA coupling cs, Sfp PPTase inh)
CN(C)CCCOc1ccc2c(c1)Sc1ccccc1CC2=O	Giardia killer inconclusive, FBPA coupling cs -66, Sfp PPTase inh 22µM
CC(C)(C)NC(=O)CSc1nc2ccc(NC(=O)CSc3nnnn3Cc3ccccc3)cc2s1	ELG1 repair inh 2.9µM
Cc1ccc2oc(C(=O)N(C)Cc3ccc(C)o3)c(C)c2c1	ELG1 repair inh inconclusive, Sfp PPTase inh 10µM
O=C(CS(=O)(=O)Cc1ccccc1)N1CCN(c2ccccc2F)CC1	none
O=C(C1CCN(S(=O)(=O)c2ccccc2)CC1)N1CCc2ccccc21	Sfp PPTase inh inconclusive (no result: FBPA coupling cs)
COc1ccccc1N(CC(=O)NC1CCCCC1)C(=O)CNC(=O)c1cccs1	none
CC(C)(C)c1ccccc1NC(=O)c1cc(-c2ccncc2)nc2ccccc12	ELG1 repair inh 16µM (no result: FBPA coupling cs, Sfp PPTase inh)
COc1cc2c(cc1OC)C1O[C@](c3ccsc3)(C2)OC2=C1C(=O)OC1(CCCCC1)C2	none (no result: Giardia killer, ELG1 repair inh)
CCCCc1nc2sc3c(SCC(=O)NCc4ccco4)ncnc3c2c2c1CCC2	Sfp PPTase inh 44.7µM
O=C(O)c1cc(-c2ccc3c(c2)OCO3)nc2ccccc12	ELG1 repair inh inconclusive
CC(C)c1cc(Nc2cccc(O)c2)cc(C(C)C)c1O	Sfp PPTase inh 22µM (no result: Giardia killer)
C[C@H](O)C(N)C(=O)O (some centres not stated)	none (no result: Giardia killer, ELG1 repair inh)
O=C1/C(=C/c2ccncc2)SC(=S)N1C1CCS(=O)(=O)C1 (configuration not stated)	ELG1 repair inh inconclusive, Sfp PPTase inh 50µM
COc1ccc(/C=C/C(=O)c2ccccc2O)cc1	ELG1 repair inh inconclusive, Sfp PPTase inh inconclusive
Cc1sc(Cc2nc(O)cs2)nc1-c1ccccc1	Sfp PPTase inh 32µM
Cc1nc2sccn2c(=O)c1S(=O)(=O)Nc1ccc(N2CCN(S(C)(=O)=O)CC2)cc1	ELG1 repair inh 9.2µM
CC(=O)c1cccc(NC(=O)Cn2cnc(S(=O)(=O)N3CCCC3)c2)c1	ELG1 repair inh inconclusive
CC(C)CC(C(=O)Nc1oc(-c2ccco2)c(-c2ccco2)c1C#N)N1C(=O)c2ccccc2C1=O (configuration not stated)	Sfp PPTase inh 40µM
CCC(=O)Nc1nnc(S(=O)(=O)N(C)Cc2ccco2)s1	none (no result: FBPA coupling cs)
Cc1ccc(NC2(C#N)CCCC2)cc1	none (no result: ELG1 repair inh, FBPA coupling cs, Sfp PPTase inh)
CC12C=CC(=O)C=C1CCC1C2C(O)CC2(C)C1CCC2(O)C(=O)CO (configuration not stated)	none (no result: ELG1 repair inh, FBPA coupling cs, Sfp PPTase inh)
COC(=O)CC1C(C)(C)C2(O)OC34CC2C(=O)[C@@]1(C)C3CC[C@]1(C)C4=CC(=O)OC1c1ccoc1 (some centres not stated)	none (no result: Giardia killer, ELG1 repair inh)
CC(C)Cn1c(N)c(C(=O)COC(=O)c2cc(F)cc(F)c2)c(=O)n(C)c1=O	ELG1 repair inh 18µM
Cc1ccc(NC(=O)Cn2c(CCC(=O)O)ccc2-c2cccs2)cc1	Sfp PPTase inh 25µM
